High-throughput results deposited in PubChem by The Scripps Research Institute Molecular Screening Center.
Compounds with a hit are over-represented: about 3.5% of the library has one in this group of screens.
GPR151 activ: activators of human GPR151, primary screen, cell-based, PathHunter beta-arrestin, luminescence | PathHunter beta-arrestin GPR151 cells | activation, % at 11.2 µM | actives 1% (n = 650,000) | AID 1508602, 2020; in the data active = activation above about 4.9%;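 note: 0% = median of compound wells and 100% = cells with positive control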
TEAD-YAP inh: TEAD-YAP interaction inhibition, primary screen, TEAD-YAP interaction inhibitor project, luminescence, HEK-TIYL cells; TEAD-Gal4/YAP UAS-luciferase luminescence; inhibition, % at 9.12 µM; actives 1.4% (n = 640,000); AID 1259422, 2018; in the data active = inhibition above about 32%;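 note: 0% = median of test compound wells and 100% = reference inhibitor wells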
MITF primary: MITF inhibitors, primary screen, biochemical, AlphaScreen, human | inhibition, % at 2.6 µM | AID 1259374, 2018 | actives 0.91% (n = 650,000) | Microphthalmia-associated transcription factor (Homo sapiens), O75030 | AlphaScreen MITF homodimerization, bead proximity signal; in the data active = inhibition above about 50%;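 note: 0% = vehicle wells with protein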
Target sequence (O75030 whole entry, looked up): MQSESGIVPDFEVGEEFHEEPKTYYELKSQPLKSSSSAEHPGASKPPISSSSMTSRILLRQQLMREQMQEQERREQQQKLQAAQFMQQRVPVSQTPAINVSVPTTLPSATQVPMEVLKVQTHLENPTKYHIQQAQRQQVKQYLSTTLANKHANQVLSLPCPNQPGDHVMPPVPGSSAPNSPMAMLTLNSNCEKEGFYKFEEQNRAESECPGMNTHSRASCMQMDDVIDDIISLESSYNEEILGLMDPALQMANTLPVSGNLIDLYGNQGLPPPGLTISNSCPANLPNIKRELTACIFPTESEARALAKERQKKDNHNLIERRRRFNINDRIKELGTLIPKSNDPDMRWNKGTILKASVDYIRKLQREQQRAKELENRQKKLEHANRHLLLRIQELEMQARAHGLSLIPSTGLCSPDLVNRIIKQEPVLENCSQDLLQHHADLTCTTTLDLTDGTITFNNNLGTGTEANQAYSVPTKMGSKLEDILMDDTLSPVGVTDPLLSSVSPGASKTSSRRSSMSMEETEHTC
FBW7 act: FBW7 E3 ligase activators, primary screen, biochemical, AlphaScreen, human. F-box/WD repeat-containing protein 7 (Homo sapiens), Q969H0. AlphaScreen FBW7–phospho-cyclin E peptide binding, activator screen. normalized activity (activation), % at 26.1 µM. actives 0.13% (n = 650,000). AID 1259310, 2017; in the data active = normalized activity above about 1.9%;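 note: purified mutant Fbw7 with reduced substrate affinity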
An asterisk follows results filed as active.

SMILES	GPR151 activ	TEAD-YAP inh	MITF primary	FBW7 act
CCNC(=O)C/C(C)=N/NC(=O)Cc1ccc([N+](=O)[O-])cc1[N+](=O)[O-]	-0.6	4.9	11.4	0.0
NC(=O)c1ccc(-c2nccc(NC3CC3)n2)cc1	-1.9	-19.1	2.6	0.0
O=C(N/N=C/c1ccc2ncccc2c1)c1ccco1	-8.8	41.1*	10.8	0.0
Clc1ccccc1CSc1nn2cnnc2s1	-0.3	54.8*	-3.7	-0.1
COc1ccc(C(=O)NC(=S)Nc2cccc(NC(=O)c3ccco3)c2)cc1	-1.3	33.5*	9.3	0.0
Cc1ccc2nc(-c3ccccc3Br)cn2c1	-6.2	72.6*	-7.6	0.1
CSc1nnc(NC(=O)c2ccc(C(C)(C)C)cc2)s1	-1.6	32.3*	-2.3	0.0
CN=c1scc(-c2ccccc2Br)n1/N=C/c1ccco1	-1.5	2.2	21.6	-0.4
CN(C(=O)CN1C(=O)CCc2ccccc21)c1ccc(Br)cc1	-0.1	16.1	15.9	-0.1
Cc1ccc(-c2noc(N=O)c2NO)cc1	1.0	36.3*	-3.0	0.0
O=C(N/N=C/c1ccc2c3c(cccc13)CC2)C1COc2ccccc2O1 (centres undefined)	-1.1	48.9*	-23.3	0.0
CCOc1ccc(NC(=O)COc2c(C)ccc(C)c2C)cc1	1.5	40.6*	3.9	0.0
Cc1ccc(N=Cc2sc3ccccc3c2O)cc1	-9.6	79.7*	3.6	-0.2
COc1ccc(-c2nc3ncnc(NCCN(C(C)C)C(C)C)c3[nH]2)cn1	-0.5	9.1	12.9	-0.2
COc1cccc(CNC(=O)C(=O)NCC2CCCN2S(=O)(=O)c2ccc(C)cc2)c1 (centres undefined)	3.5	40.5*	2.5	-0.1
Oc1c(Cl)cc(CN2CCN(c3cccc(C(F)(F)F)c3)CC2)c2cccnc12	-0.8	69.5*	37.5	-0.1
Cc1ccccc1CN1C(=O)CSc2ccc(C(=O)N3CCOCC3)cc21	1.0	-6.2	0.2	0.1
Cc1cccc(C)c1-n1c(SCc2ccccc2F)nc2c(sc(=S)n2CCc2ccccc2)c1=O	1.0	-5.3	-13.2	-0.1
O=C(NC1CC1)c1ccc(-c2nc(NCCN3CCOCC3)c3ncn(-c4ccsc4)c3n2)cc1	1.7	37.4*	4.1	0.1
CS(=O)(=O)c1ccc(C(=O)OCc2cccc(C(F)(F)F)c2)cc1[N+](=O)[O-]	2.8	52.3*	10.4	-0.1
CCOC(=O)C1=C(C)NC(=O)NC1c1ccc(OCC)cc1 (centres undefined)	-0.7	-0.5	13.9	0.0
COc1ccccc1C(=O)Oc1ccc(C)cc1-n1nc2ccccc2n1	-8.6	-51.3	15.6	0.2
CNC(=O)c1ccccc1Nc1cc(Nc2ccccn2)ncc1C(F)(F)F	0.0	83.1*	-8.4	-0.1
Cc1c(C(=O)Nc2ccc3oc(-c4ccncc4)nc3c2)cccc1[N+](=O)[O-]	-1.6	0.7	10.7	0.2
O=C(Nc1cccc([N+](=O)[O-])c1)C1(c2ccccc2)CCOCC1	1.7	1.9	-8.0	-0.3
SMILES	GPR151 activ	TEAD-YAP inh	MITF primary	FBW7 act
Clc1ccc(Nc2nc3nonc3nc2N2CCCCC2)cc1	1.5	33.4*	16.4	0.0
O=c1oc2ccc(Br)cc2cc1P(=O)(O)O	0.1	7.9	-9.2	-0.1
CCOC(=O)c1ccc(NC(=O)CCSc2ccc(C)cc2)cc1	-0.4	-1.8	18.6	0.2
COc1ccc(Nc2ncnc3c2c(-c2ccccc2)cn3-c2ccc(Br)cc2)cc1Cl	1.1	-3.4	-12.3	0.1
CC(C)(C)c1ccc(C2/C(=C(\O)c3ccc(Br)cc3)C(=O)C(=O)N2c2nccs2)cc1 (centres undefined)	1.1	-17.3	-3.8	0.1
CC(C)C(=O)NC(c1ccccc1)c1ccc2cccnc2c1O (centres undefined)	-1.0	89.6*	27.6	-0.8
COc1cc(OC)c(/C=C2/C(=O)Nc3ccccc32)c(OC)c1	2.1	53.5*	0.1	-0.1
COc1ccc(C(=O)NC(=S)N2CCOCC2)cc1Br	-1.7	-1.3	7.8	0.8
CN1C(=O)/C(=C/c2cc(Br)ccc2OCC(=O)O)NC1=S	1.0	19.5	-16.6	0.0
COc1cc(CNc2ccc3c(c2)CCN3C(C)=O)cc(OC)c1OC	0.3	67.1*	0.7	0.1
Cc1ccc(C)c(NC(=O)CN(C)S(=O)(=O)c2ccc(Br)cc2)c1	0.3	6.5	-4.9	0.1
